# In PubChem BioAssay (NCATS):
# “And” between values parts separate entries of the source, which are not always exact repeats. Equal values may be shown once. Records with an inconclusive call do not appear. A call without a number means that no potency is given here. The source made the active and inactive calls. Unless noted, the call rests on the fitted dose curve; in most records, active means well fitted cell-killing curve with a large enough effect; inconclusive means small, poorly fitted or top-dose-only effect; inactive means flat fitted curve, though single readings scatter.
# Experiments:
# [1] = Cell Viability - LYMP2-007 (AID 979);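 further: cells exposed to compound for 24 h before reading; nearly all actives have a fitted effect of over 60% in size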
# Summary of the method: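 AC50 values come from Hill-equation fits of luminescent intracellular ATP (CellTiter-Glo, 30 min, room temperature) following 24 h compound exposure at 37 C. Cells: LYMP2-007 lymphoblastoid line, 2500 per well, in complete culture medium.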
# [2] = Cell Viability - LYMP2-008 (AID 980); further: nearly all actives have a fitted effect of over 60% in size
# Summary of the method: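 Cytotoxicity determined from ATP-dependent luciferase luminescence (CellTiter-Glo) following 24 h compound exposure of human lymphoblastoid LYMP2-008 cells at 37 C. Concentration-response data fitted to the Hill equation to give AC50.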
# [3] = Cell Viability - LYMP2-010 (AID 981); further: nearly all actives have a fitted effect of over 55% in size
# Summary of the method: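 CellTiter-Glo ATP luminescence measured cytotoxicity after 24 h compound exposure at 37 C. LYMP2-010 cells were seeded at 2500/well, with tetraoctylammonium bromide as control; concentration-response curves gave AC50 values by the Hill equation.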
# [4] = Cell Viability - LYMP2-012 (AID 982);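 further: cellular ATP by luciferase luminescence where a drop means cytotoxicity; cells exposed to compound for one day before reading; nearly all actives have a fitted effect of over 55% in size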
# [5] = Cell Viability - LYMP2-014 (AID 983); further: series mostly up to about 92 µM; nearly all actives have a fitted effect of over 50% in size
# Summary of the method: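 Intracellular ATP loss, read by luciferase luminescence, measures acute cytotoxicity after 24 h compound exposure of lymphoblastoid LYMP2-014 cells (2500/well, 37 C). Concentration-response data fitted to the Hill equation for AC50.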
# [6] = Cell Viability - LYMP2-016 (AID 984); further: nearly all actives have a fitted effect of over 55% in size
# Summary of the method: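 Cells were seeded at 2500 per well and rested 5 hr before a 24 hr compound exposure at 37 C. Viability was then gauged as cellular ATP by luciferase luminescence, with AC50 values fitted to the Hill equation.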
# [7] = Cell Viability - LYMP2-018 (AID 985); further: nearly all actives have a fitted effect of over 50% in size
# Summary of the method: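 Viability read as CellTiter-Glo luminescence (cellular ATP) after 24 hr compound exposure at 37 C of 2500 LYMP2-018 lymphoblastoid cells/well, pre-plated 5 hr. Hill-equation modelling gave AC50.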
# [8] = Cell Viability - LYMP2-020 (AID 986); further: series mostly up to about 92 µM; nearly all actives have a fitted effect of over 55% in size
# Summary of the method: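 Cytotoxicity in qHTS format: luminescent ATP readout from CellTiter-Glo after 24 h compound exposure at 37 C in complete medium. LYMP2-020 lymphoblastoid cells were seeded at 2500/well; concentration-response data fitted to the Hill equation for AC50.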
# [9] = Cell Viability - LYMP2-022 (AID 987); further: nearly all actives have a fitted effect of over 55% in size
# Summary of the method: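 Cytotoxicity read as decreased cellular ATP (CellTiter-Glo luminescence, 30 min room temperature) after 24 hours compound exposure of 2500 lymphoblastoid LYMP2-022 cells/well at 37 C. Concentration-response data fitted with standard Hill equation for AC50.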
# [10] = Cell Viability - LYMP2-024 (AID 988); further: nearly all actives have a fitted effect of over 60% in size
# Summary of the method: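 Cytotoxicity was taken as a decrease in ATP (CellTiter-Glo luminescence) after 24 hr compound exposure at 37 C of LYMP2-024 lymphoblastoid cells, 2500 cells/well. Concentration-response data were fitted to the Hill equation to give AC50.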
# [11] = Cell Viability - LYMP2-026 (AID 989); further: nearly all actives have a fitted effect of over 50% in size
# Summary of the method: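 Cytotoxicity read as ATP-dependent luminescence (CellTiter-Glo, 30 min room temperature) after 24 h compound treatment at 37 C. LYMP2-026 lymphoblastoid line seeded at 2500 cells/well; AC50 derived by standard Hill equation.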
# [12] = Cell Viability - LYMP1-002 - Assay at 24 hr (AID 993)
# Summary of the method: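 qHTS cytotoxicity at 24 h: CellTiter-Glo ATP luminescence in lymphoblastoid line LYMP1-002 incubated with compound at 37 °C. Concentration-response modeled with the Hill equation for AC50; tetraoctylammonium bromide served as positive control.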
# [13] = Cell Viability - LYMP1-002 - Assay at 40 hr (AID 994); further: nearly all actives have a fitted effect of over 60% in size
# Summary of the method: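 Cytotoxicity was read as loss of cellular ATP (CellTiter-Glo luminescence) after 40 hr compound exposure at 37 C of 2500 LYMP1-002 lymphoblastoid cells per well. Concentration-response data were fitted with the standard Hill equation to give AC50.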
# [14] = qHTS Assay for Identification of Small Molecule Inducers of Hypoxia Response (AID 2120; active means well fitted curve in the direction sought with a large enough effect in the signal ratio, with a control signal flat, not every such curve was filed as active; the % refers to the signal ratio)
# Summary of the method: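 Reporter induction read as the CCF4 blue/green (460nm/530nm) emission ratio after 2.5 h dye loading at room temperature. ME-180 HRE-beta-lactamase cells received titrated compounds for 17 h at 37 degrees Celsius; AC50 values derived.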
# [15] = molecular target: Estrogen receptor (Homo sapiens) (UniProt P03372); assay: qHTS assay for small molecule antagonists of estrogen receptor alpha signaling (AID 588513; active means well fitted curve in the direction sought with a large enough effect in the signal ratio, with a control signal flat, not every such curve was filed as active; the % refers to the signal ratio)
# Summary of the method: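 Fluorescence from CCF4 substrate after 2 h at room temperature gave reporter activity; cells had been exposed to compound and 0.5nM 17-beta-estradiol for 18 h at 37 C. Hill-equation fitting yielded IC50 and maximal response.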
# [16] = molecular target: Glucocorticoid receptor (Homo sapiens) (UniProt P04150); assay: qHTS assay for small molecule agonists of glucocorticoid receptor signaling (AID 588532; active means well fitted curve in the direction sought with a large enough effect in the signal ratio, with a control signal flat; the % refers to the signal ratio); details: HeLa MMTV-bla, beta-lactamase ratio, agonist, 18 h; stronger effect = higher value; percent of dexamethasone control, DMSO zero
# Summary of the method: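 MMTV-bla HeLa, beta-lactamase reporter; medium with 1% charcoal/dextran-stripped FBS; cpds up to 92 uM, 18 h, 37 C; CCF4 readout 460/530 nm; Hill fit → EC50, efficacy vs 0.1 uM dexamethasone = 100%.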
# [17] = molecular target: Glucocorticoid receptor (Homo sapiens) (UniProt P04150); assay: qHTS assay for small molecule antagonists of glucocorticoid receptor signaling (AID 588533; active means well fitted inhibition curve with a large enough effect in the signal ratio, with a control signal flat, not every such curve was filed as active; the % refers to the signal ratio;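 further: cells stimulated with 2 nM dexamethasone as agonist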)
# Summary of the method: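 Antagonist-mode qHTS: compound titrations added to GRE-bla HeLa cells, then dexamethasone 2 nM final; 18 h, 37 C. CCF4 FRET fluorescence normalized to dexamethasone and DMSO; IC50 from Hill fit.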
# [18] = qHTS assay for small molecule antagonists of peroxisome proliferator-activated receptor delta signaling (AID 588535; active means well fitted inhibition curve with a large enough effect in the signal ratio, with a control signal flat, not every such curve was filed as active; the % refers to the signal ratio;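 on max response: cells co-treated with a PPAR-delta agonist as stimulator during compound exposure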); details: HEK293T PPARd-UAS-bla, beta-lactamase FRET ratio, 18 h; 460 nm channel
# Summary of the method: (§1)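 Inhibition of PPAR-delta response element-driven beta-lactamase expression is measured in HEK293T cells exposed to a compound titration series for 18 hrs at 37 C. Half-maximal inhibition comes from Hill equation fitting.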
# [19] = molecular target: Peroxisome proliferator-activated receptor delta (Homo sapiens) (UniProt Q03181); assay: as above
# Summary of the method: as §1
# [20] = molecular target: Vitamin D3 receptor (Homo sapiens) (UniProt P11473); assay: qHTS assay for small molecule antagonists of vitamin D receptor signaling (AID 588541; calls by dose curve;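 further: receptor activated by calcitriol during compound treatment; series mostly up to about 77 µM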)
# Summary of the method: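 VDR-UAS-bla HEK293T cells (2000/well, 2% charcoal-stripped FBS) were treated with titrated compounds plus 1-alpha,25-dihydroxyvitamin D3 (50 nM or 3 nM final) for 16 h at 37 C. CCF4 beta-lactamase fluorescence was read; Hill fits gave IC50.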
# [21] = molecular target: Vitamin D3 receptor (Homo sapiens) (UniProt P11473); assay: qHTS assay for small molecule agonists of vitamin D receptor signaling (AID 588543; calls by dose curve)
# Summary of the method: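 Reporter cells (HEK293T, VDR-UAS-bla) were seeded in medium with 2% charcoal-stripped serum and incubated 5 h, then compounds in concentration series were added for 16 h at 37 °C. Stimulation was scaled between DMSO basal and 50 nM 1α,25-dihydroxyvitamin D3.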
# [22] = qHTS assay for small molecule agonists of retinoid X receptor alpha signaling (AID 588544); details: HEK293T RXRa-UAS-bla, beta-lactamase reporter, 18 h; 530 nm emission
# Glucocorticoid receptor (Homo sapiens), sequence (P04150 whole entry, looked up): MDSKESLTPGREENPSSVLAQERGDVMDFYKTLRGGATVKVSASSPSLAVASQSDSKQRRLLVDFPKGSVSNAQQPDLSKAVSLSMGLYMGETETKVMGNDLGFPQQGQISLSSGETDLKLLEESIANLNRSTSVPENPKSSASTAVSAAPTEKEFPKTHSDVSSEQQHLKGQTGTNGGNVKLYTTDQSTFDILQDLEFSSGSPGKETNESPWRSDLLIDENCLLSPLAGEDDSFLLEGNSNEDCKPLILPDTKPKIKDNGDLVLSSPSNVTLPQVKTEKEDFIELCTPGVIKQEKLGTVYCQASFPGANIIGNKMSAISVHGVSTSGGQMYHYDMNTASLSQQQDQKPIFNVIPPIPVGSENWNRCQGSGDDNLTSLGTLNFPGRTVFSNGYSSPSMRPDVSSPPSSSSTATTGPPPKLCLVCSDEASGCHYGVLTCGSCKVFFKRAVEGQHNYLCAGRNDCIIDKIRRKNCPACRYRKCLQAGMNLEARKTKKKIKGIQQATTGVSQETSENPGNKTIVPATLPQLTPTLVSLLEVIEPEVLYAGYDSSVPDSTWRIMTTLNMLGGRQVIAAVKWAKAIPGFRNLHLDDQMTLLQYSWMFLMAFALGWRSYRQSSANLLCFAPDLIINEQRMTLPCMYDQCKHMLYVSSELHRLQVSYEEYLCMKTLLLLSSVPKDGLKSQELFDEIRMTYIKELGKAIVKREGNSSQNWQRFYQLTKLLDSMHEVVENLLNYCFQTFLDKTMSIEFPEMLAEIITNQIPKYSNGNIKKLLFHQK
# Vitamin D3 receptor (Homo sapiens), sequence (P11473 whole entry, looked up): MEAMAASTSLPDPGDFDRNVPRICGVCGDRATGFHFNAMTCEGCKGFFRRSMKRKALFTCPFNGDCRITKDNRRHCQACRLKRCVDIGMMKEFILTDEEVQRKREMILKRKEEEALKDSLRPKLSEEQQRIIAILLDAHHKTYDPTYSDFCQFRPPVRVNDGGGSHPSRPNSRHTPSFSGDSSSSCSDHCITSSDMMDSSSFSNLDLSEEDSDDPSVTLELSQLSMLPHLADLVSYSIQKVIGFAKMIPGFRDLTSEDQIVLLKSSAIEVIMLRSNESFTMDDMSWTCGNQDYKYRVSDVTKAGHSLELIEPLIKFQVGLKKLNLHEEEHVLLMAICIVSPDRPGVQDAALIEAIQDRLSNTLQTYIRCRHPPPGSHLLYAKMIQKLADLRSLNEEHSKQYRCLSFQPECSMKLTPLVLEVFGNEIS
# Estrogen receptor (Homo sapiens), sequence (P03372 whole entry, looked up): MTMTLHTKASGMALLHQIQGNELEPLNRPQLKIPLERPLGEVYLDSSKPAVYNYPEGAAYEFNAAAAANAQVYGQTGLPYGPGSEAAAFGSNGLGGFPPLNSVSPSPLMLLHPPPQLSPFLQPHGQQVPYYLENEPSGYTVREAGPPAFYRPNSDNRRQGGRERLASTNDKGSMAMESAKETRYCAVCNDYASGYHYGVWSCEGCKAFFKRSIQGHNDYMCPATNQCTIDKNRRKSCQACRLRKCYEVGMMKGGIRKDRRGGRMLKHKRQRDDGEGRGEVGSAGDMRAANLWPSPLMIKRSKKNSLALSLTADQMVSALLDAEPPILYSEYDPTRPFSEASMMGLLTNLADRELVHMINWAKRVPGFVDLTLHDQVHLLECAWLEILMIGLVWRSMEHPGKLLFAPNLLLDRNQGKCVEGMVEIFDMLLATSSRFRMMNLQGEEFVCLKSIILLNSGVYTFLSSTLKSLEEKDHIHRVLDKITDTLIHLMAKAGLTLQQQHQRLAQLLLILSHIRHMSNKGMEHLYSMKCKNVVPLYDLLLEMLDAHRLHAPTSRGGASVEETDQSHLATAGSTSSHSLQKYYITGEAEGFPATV
# Peroxisome proliferator-activated receptor delta (Homo sapiens), sequence (Q03181 whole entry, looked up): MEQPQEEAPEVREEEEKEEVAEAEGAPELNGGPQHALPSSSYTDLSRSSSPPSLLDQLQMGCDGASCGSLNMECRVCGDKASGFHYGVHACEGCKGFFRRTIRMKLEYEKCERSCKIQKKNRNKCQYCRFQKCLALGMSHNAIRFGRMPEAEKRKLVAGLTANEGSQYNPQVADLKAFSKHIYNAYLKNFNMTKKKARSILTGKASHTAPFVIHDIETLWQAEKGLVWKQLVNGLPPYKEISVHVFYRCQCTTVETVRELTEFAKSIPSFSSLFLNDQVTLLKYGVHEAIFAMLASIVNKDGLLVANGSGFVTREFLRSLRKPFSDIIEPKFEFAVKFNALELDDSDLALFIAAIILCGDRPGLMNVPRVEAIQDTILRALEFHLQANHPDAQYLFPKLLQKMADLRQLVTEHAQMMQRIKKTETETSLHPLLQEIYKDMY
structure (smiles),measurement,setting,value
CC12CCC(CC1=O)C2(C)C (configuration not stated),Potency,[1],inactive
same,Potency,[2],inactive
same,Potency,[3],inactive
same,Potency,[4],inactive
same,Potency,[5],inactive
same,Potency,[6],inactive
same,Potency,[7],inactive
same,Potency,[8],inactive
same,Potency,[9],inactive
same,Potency,[10],inactive
same,Potency,[11],inactive
same,Potency,[12],inactive
same,Potency,[13],inactive
same,outcome,[14],inactive
same,Potency,[15],inactive
same,activation,[16],-1.08% (inactive) and -9.03% (inactive)
same,Potency,[17],inactive
same,max response,[18],-33.5% and 11.1%
same,Potency,[19],inactive
same,outcome,[20],inactive
same,outcome,[21],inactive
same,max response,[22],0.96% and -15.4%
